The text below walks through data of PubChem BioAssay (NCATS).

Records with an inconclusive call do not appear. The source made the active and inactive calls. The call rests on the fitted dose curve; in most records, active means well fitted curve in the direction sought with a large enough effect; inconclusive means small, poorly fitted or top-dose-only effect, or another doubt; inactive means no such curve, though single readings can be large; an effect the other way counts as inactive or inconclusive.
Potency means the concentration at half of the fitted maximal effect.

One test is described as follows: qHTS of pediatric cancer cell lines to identify multiple opportunities for drug repurposing: Confirmatory screen for A673 cells (AID 1347110). Further: nearly all actives have a fitted effect of over 65% in size. The conditions noted are these: A673 Ewing sarcoma cell viability; series mostly up to 45.9 µM. The method, boiled down: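 qHTS titration format: primary MIPE 0.78 nM-46 µM (11 pts), NPC 0.59 nM-46 µM; confirmation 11 pts. 48 h, CTG luminescence.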
(Quantitative high-throughput screening tests each substance at several concentrations.)
`C[C@@]1(C(=O)Nc2ccc(F)nc2)CCCN1c1nc(Nc2cc(C3CC3)[nH]n2)c2cccn2n1`: the Potency was 0.465 µM (active).
In the case of `CCOC(=O)[C@H](CCc1ccccc1)N[C@@H](C)C(=O)N1CCCC1C(=O)O` (some centres not stated), the Potency is 4.14 µM (active).
As to `COC(=O)Nc1ccc(-c2nc(N3CCOCC3)c3cnn(C4CCN(C(=O)OC)CC4)c3n2)cc1`, the Potency was 2.93 µM (active).
On the same count and under the same terms, for `C[C@H](c1ccc(F)cc1CCCC(=O)O)N(c1cc(F)ccc1F)S(=O)(=O)c1ccc(Cl)cc1` the value was “inactive”.
The same measure, in the same setting: for `Nc1ncnc2c1ncn2[C@@H]1O[C@H](CO)[C@@H](O)[C@@H]1O` the value was “inactive”.
On the same count and under the same terms, to `COc1cc([C@@H]2c3cc4c(cc3[C@@H](O[C@@H]3O[C@@H]5CO[C@@H](C)O[C@@H]5[C@H](O)[C@@H]3O)[C@H]3COC(=O)[C@H]23)OCO4)cc(OC)c1O` belongs 4.65 µM (active).
Regarding `CON(C)C(=O)N1N=C(c2cc(F)ccc2F)S[C@]1(CCCN)c1ccccc1`, the Potency was 0.0104 µM (active).
On the same count and under the same terms, for `CCC[C@H](Nc1nc(-c2ccc(NC(=O)NCC)c(OC)c2)ncc1C)c1cccnc1` the value was 0.233 µM (active).
The same measure, in the same setting: for `CCC(c1ccc(O)cc1)C(CC)c1ccc(O)cc1` (configuration not stated) the value was “inactive”; for `CC(C)CN(C[C@@H](O)[C@H](Cc1ccccc1)NC(=O)O[C@H]1CO[C@H]2OCC[C@H]21)S(=O)(=O)c1ccc(N)cc1`, “inactive”.
The same measure, in the same setting: to `CNC(=O)[C@H](CC1=CN=C2C=CCC=C12)NC(=O)[C@@H](CC(=O)NO)CC(C)C` belongs 14.7 µM (active); to `CN(C)CCN(C)C(=O)c1ccc(NC(=O)Nc2ccc(-c3nc(N4CCOCC4)c4ccn(CC(F)(F)F)c4n3)cc2)cc1`, 0.293 µM (active); to `CN(C(Cc1ccc(OS(=O)(=O)c2cccc3cnccc23)cc1)C(=O)N1CCN(c2ccccc2)CC1)S(=O)(=O)c1cccc2cnccc12` (configuration not stated), “inactive”.
As to `CC(C)n1c(C=C[C@H](O)C[C@H](O)CC(=O)O)c(-c2ccc(F)cc2)c2ccccc21`, the Potency is 4.65 µM (active).
For the molecule `Cc1csc(-c2nnc(Nc3ccc(Oc4ncccc4-c4ccnc(N)n4)cc3)c3ccccc23)c1`, the Potency was 9.27 µM (active).
The same measure, in the same setting: for `Cc1ccccc1-n1c(Cn2nc(-c3cccc(O)c3)c3c(N)ncnc32)nc2cccc(C)c2c1=O` the value was 7.37 µM (active); for `CO[C@H]1/C=C\O[C@@]2(C)Oc3c(C)c(O)c4c(O)c(c5c(nc6cc(C)ccn65)c4c3C2=O)NC(=O)C(C)=CC=C[C@H](C)[C@H](O)[C@@H](C)[C@@H](O)[C@@H](C)[C@H](OC(C)=O)[C@H]1C`, “inactive”; for `Nc1ccn([C@@H]2O[C@H](CO)[C@@H](O)[C@H]2O)c(=O)n1`, 0.657 µM (active).
Same read-out and setting: for `C[C@@H]1C[C@H]2[C@@H]3CCC4=CC(=O)C=C[C@]4(C)[C@@]3(F)[C@@H](O)C[C@]2(C)[C@@]1(O)C(=O)CO` the value was “inactive”; for `CSc1cccc(Nc2ncc3cc(-c4c(Cl)cccc4Cl)c(=O)n(C)c3n2)c1`, 2.08 µM (active); for `COc1cc2nccc(Oc3ccc(NC(=O)Nc4cc(C)on4)c(Cl)c3)c2cc1OC`, 18.5 µM (active).
On to `C[C@@]1(c2cc(-c3cncnc3)c(F)cc2F)CCSC(N)=N1`, for which the Potency entry was “inactive”.
Same read-out and setting: for `CC(=O)N1CCN(c2ccc(OCc3nn(C)c(C)c3-c3cccc4c(CCCOc5cc(C)c(Cl)c(C)c5)c(C(=O)O)n(Cc5cccnc5)c34)cc2)CC1` the value was 18.5 µM (active); for `CC[C@H](NC(=O)[C@H](C)NC)C(=O)N1C[C@@H](O)C[C@H]1Cc1c(-c2[nH]c3cc(F)ccc3c2C[C@H]2C[C@H](O)CN2C(=O)[C@H](CC)NC(=O)[C@H](C)NC)[nH]c2cc(F)ccc12`, 7.37 µM (active).
Same read-out and setting: for `CC1(COc2ccc3c(c2)ncn3-c2ccc3cccc(N4CCC(N)CC4)c3n2)COC1` the value was 7.37 µM (active); for `CCNC(=O)c1noc(-c2cc(C(C)C)c(O)cc2O)c1-c1ccc(CN2CCOCC2)cc1`, 0.0522 µM (active).
Still for that read-out and setting: for `Nc1ccc(-c2ccc3ncc4ccc(=O)n(-c5cccc(C(F)(F)F)c5)c4c3c2)cn1` the value was 0.185 µM (active).

A short description of the next test: qHTS of pediatric cancer cell lines to identify multiple opportunities for drug repurposing: Confirmatory screen for SK-N-MC cells (AID 1347111).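 Further: cells exposed to compound for 48 h before the readout; nearly all actives have a fitted effect of over 70% in size.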 The conditions noted are these: SK-N-MC cell viability; series mostly up to 45.9 µM. The method, boiled down:
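SK-N-MC cells at 500-1,000 cells/well in growth media were pre-incubated 5 h, then exposed to compounds at 11-point dilutions for 48 h at 37 degrees C, 5% CO2. Viability was read as CellTiter-Glo luminescence.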
In the case of `CCOC(=O)[C@H](CCc1ccccc1)N[C@@H](C)C(=O)N1CCCC1C(=O)O` (some centres not stated), the Potency was 14.7 µM (active).
Still for that read-out and setting: to `COC(=O)Nc1ccc(-c2nc(N3CCOCC3)c3cnn(C4CCN(C(=O)OC)CC4)c3n2)cc1` belongs 4.65 µM (active); to `Nc1ncnc2c1ncn2[C@@H]1O[C@H](CO)[C@@H](O)[C@@H]1O`, 8.27 µM (active).
Still for that read-out and setting: for `COc1cc([C@@H]2c3cc4c(cc3[C@@H](O[C@@H]3O[C@@H]5CO[C@@H](C)O[C@@H]5[C@H](O)[C@@H]3O)[C@H]3COC(=O)[C@H]23)OCO4)cc(OC)c1O` the value was 1.04 µM (active); for `CON(C)C(=O)N1N=C(c2cc(F)ccc2F)S[C@]1(CCCN)c1ccccc1`, 0.0093 µM (active).
Same read-out and setting: to `CCC(c1ccc(O)cc1)C(CC)c1ccc(O)cc1` (configuration not stated) belongs 9.27 µM (active); to `CN(C(Cc1ccc(OS(=O)(=O)c2cccc3cnccc23)cc1)C(=O)N1CCN(c2ccccc2)CC1)S(=O)(=O)c1cccc2cnccc12` (configuration not stated), 2.93 µM (active); to `CC(C)n1c(C=C[C@H](O)C[C@H](O)CC(=O)O)c(-c2ccc(F)cc2)c2ccccc21`, 23.3 µM (active).
Consider `Cc1csc(-c2nnc(Nc3ccc(Oc4ncccc4-c4ccnc(N)n4)cc3)c3ccccc23)c1`, for which the Potency is 0.0261 µM (active).
On the same count and under the same terms, to `Nc1ccn([C@@H]2O[C@H](CO)[C@@H](O)[C@H]2O)c(=O)n1` belongs 2.61 µM (active).
The same measure, in the same setting: for `CSc1cccc(Nc2ncc3cc(-c4c(Cl)cccc4Cl)c(=O)n(C)c3n2)c1` the value was 2.61 µM (active).
`COc1cc2nccc(Oc3ccc(NC(=O)Nc4cc(C)on4)c(Cl)c3)c2cc1OC`: the Potency is 16.5 µM (active).
The same measure, in the same setting: for `C[C@@]1(c2cc(-c3cncnc3)c(F)cc2F)CCSC(N)=N1` the value was 7.37 µM (active).
For `CCNC(=O)c1noc(-c2cc(C(C)C)c(O)cc2O)c1-c1ccc(CN2CCOCC2)cc1`, the Potency was 0.0827 µM (active).
The same measure, in the same setting: to `Nc1ccc(-c2ccc3ncc4ccc(=O)n(-c5cccc(C(F)(F)F)c5)c4c3c2)cn1` belongs 0.131 µM (active).
